Experiment [1] can be described thus: NCI Yeast Anticancer Drug Screen. Data for the rad50 strain (AID 155).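 Also: 0% = growth of vehicle-only cultures of the same strain.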 The settings on record: S. cerevisiae rad50 strain growth inhibition; at 50.0 µM; hits give high values. Summed up:
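Compounds were tested on a yeast strain with an engineered DNA damage repair alteration; the reported value is growth inhibition normalised to vehicle treatment.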

Experiment [2] in a line: NCI Yeast Anticancer Drug Screen. Data for the mec2-1 strain (AID 157). The settings on record: S. cerevisiae mec2-1 strain, at 50.0 µM, hits give high values. Summed up: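 Using mec2-1 yeast: add compound, measure growth, express inhibition versus vehicle-treated cultures.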
Experiment [3] in a line: NCI Yeast Anticancer Drug Screen. Data for the sgs1 mgt1 strain (AID 161).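 Also: 0% = growth of cultures given vehicle only.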 The note with it: S. cerevisiae sgs1 mgt1 strain, at 50.0 µM, hits give high values. Summed up: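 Percent growth inhibition was derived by comparing compound-exposed mutant yeast with vehicle-exposed cultures. The strain carries alterations in DNA damage repair.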
Experiment [4] in a line: NCI Yeast Anticancer Drug Screen. Data for the cln2 rad14 strain (AID 165).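 Also: 0% = growth equal to vehicle treated cultures.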 The settings on record: S. cerevisiae cln2 rad14 strain, at 50.0 µM, hits give high values. Summed up:
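Yeast strain cln2 rad14, bearing defects in cell cycle control and DNA repair, serves as the test system; values reflect growth inhibition compared with vehicle.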

A short description of experiment [5]: NCI Yeast Anticancer Drug Screen. Data for the bub3 strain (AID 167). The settings on record: S. cerevisiae bub3 mutant strain, at 50.0 µM, hits give high values. The essentials: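 Growth of a checkpoint-deficient yeast mutant is measured after compound exposure. Values represent inhibition relative to vehicle.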
A short description of experiment [6]: NCI Yeast Anticancer Drug Screen. Data for the mlh1 rad18 strain (AID 175). The note with it: S. cerevisiae mlh1 rad18 strain growth inhibition; at 50.0 µM; hits give high values. The essentials:
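Steps: expose repair-defective yeast to compound; measure growth; express inhibition against vehicle-treated controls.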

SMILES strings stand for the structures. The panel holds about 79,000 compounds, 15% with a hit somewhere; the sample as a whole holds those more often. Values without a mark were called inactive. Calls of active or inactive are those of the source. Rule as the data show it: active = growth inhibition above about 70%; inactive = the rest.

For the molecule `O=C1N=C(c2c[nH]c3ccccc23)C(=O)N1`, the growth inhibition is -1.8% in experiment [1]; 6.9% in experiment [2]; 15.9% in experiment [3]; 12.6% in experiment [4]; -1.45% in experiment [5]; 8.8% in experiment [6].

`NC1=NC(c2ccc(Cl)cc2)N(c2ccc(S(N)(=O)=O)cc2)C(N)=N1` (centres undefined): the growth inhibition was 9.05% in experiment [1]; -4.35% in experiment [2]; -24.5% in experiment [3]; -21.9% in experiment [4]; -11.3% in experiment [5]; 21.6% in experiment [6].

`Cc1cc(=O)[nH]c(NN)n1`: the growth inhibition was 1% in experiment [1]; -1.85% in experiment [2]; -1.85% in experiment [3]; 23.1% in experiment [4]; 21.9% in experiment [5]; 2.15% in experiment [6].

With `COc1ccccc1/C=N/Nc1nnc2c3ccccc3c3ncccc3c2n1`, the growth inhibition in experiment [1] was -28.8%; in experiment [2], -45.8%; in experiment [3], -22.5%; in experiment [4] it was -10.8%; in experiment [5] it was -8.55%; in experiment [6] it was -34%.

On to `CCOC(CN=C=S)OCC`, for which the growth inhibition in experiment [1] was 4.25%; in experiment [2] it was -3.95%; in experiment [3], 16.6%; in experiment [4], 9.05%; in experiment [5], -3.35%; in experiment [6], 4.65%.

`O=C1C=CC2C=CC1C=C2`: the growth inhibition in experiment [1] was -1.55%; in experiment [2] it was 14.8%; in experiment [3] it was 23.2%; in experiment [4] it was 1.15%; in experiment [5] it was -7.7%; in experiment [6], 11.7%.

`CC(=O)Nc1ccc(F)cc1`: the growth inhibition in experiment [1] was -38.3%; in experiment [2] it was -25.7%; in experiment [3], -5.3%; in experiment [4], 4%; in experiment [5] it was -19.5%; in experiment [6] it was -13.1%.

With `COc1ccccc1NC(=O)OCc1ccco1`, the growth inhibition in experiment [1] was 2.55%; in experiment [2] it was -6.9%; in experiment [3], 28.6%; in experiment [4] it was -65.2%; in experiment [5], 3.35%; in experiment [6], 6.85%.

On to `COc1ccc(Cc2c3cc(OC)c(OC)cc3cc[n+]2C)cc1`, for which the growth inhibition was -0.05% in experiment [1]; -28.4% in experiment [2]; -17.9% in experiment [3]; -2.45% in experiment [4]; -10.8% in experiment [5]; -6.15% in experiment [6].

As for `COc1cc(-c2cc(-c3cc([N+](=O)[O-])c(/C=N/NC(=O)c4ccncc4)o3)ccc2OC)ccc1C`, the growth inhibition in experiment [1] was 17.5%; in experiment [2], 8.2%; in experiment [3], -8.1%; in experiment [4], 26.9%; in experiment [5], 11.2%; in experiment [6] it was 8.3%.

For the molecule `COc1cc(C)c([N+](=O)[O-])cc1[N+](=O)[O-]`, the growth inhibition in experiment [1] is 4.15%; in experiment [2], 8.2%; in experiment [3], 9.65%; in experiment [4], -2.35%; in experiment [5], -10.1%; in experiment [6], 1%.

`COc1cc2c(cc1C)C1=C(C)C(=O)OC1[C@@H](O)[C@@H]2C` (some centres undefined): the growth inhibition in experiment [1] was 16.9%; in experiment [2] it was 11.6%; in experiment [3] it was 18.4%; in experiment [4], 3.45%; in experiment [5], 18.9%; in experiment [6], 18.8%.

`CN(C)CCCc1c2ccccc2nc2ccc(Cl)cc12`: the growth inhibition in experiment [1] is 12.5%; in experiment [2], 4.5%; in experiment [3] it was -10%; in experiment [4], -2.65%; in experiment [5], 2.65%; in experiment [6], 26.5%.

With `CC(=O)Nc1ccc(Cc2cc([N+](=O)[O-])cc([N+](=O)[O-])c2)cc1`, the growth inhibition in experiment [1] was -0.1%; in experiment [2] it was -14.6%; in experiment [3], 2.75%; in experiment [4], -50.9%; in experiment [5], 24.9%; in experiment [6], -18.6%.

Regarding `CCOC(=O)C(C)Oc1ccc(Cn2ccnn2)cc1` (centres undefined), the growth inhibition in experiment [1] was -20.1%; in experiment [2] it was -1.25%; in experiment [3], 15.9%; in experiment [4], -4.05%; in experiment [5], 3.1%; in experiment [6], 6.25%.

On to `O=C1OCC/C1=C\c1cccc([N+](=O)[O-])c1`, for which the growth inhibition is 10.4% in experiment [1]; 14.4% in experiment [2]; 11.2% in experiment [3]; -42.7% in experiment [4]; 22.5% in experiment [5]; 26.9% in experiment [6].

With `O=C1OC(=O)C2C1C1(Cl)CC2(Cl)C(Cl)=C1Cl` (centres undefined), the growth inhibition in experiment [1] is -3.05%; in experiment [2] it was -31.8%; in experiment [3], 2%; in experiment [4], -30.8%; in experiment [5] it was -23.1%; in experiment [6] it was -18.6%.

Turning to `Cn1c(=O)c(Br)c(C=O)n(CCO[N+](=O)[O-])c1=O`, the growth inhibition was -8.25% in experiment [1]; 32% in experiment [2]; 3.85% in experiment [3]; 15.6% in experiment [4]; 38.6% in experiment [5]; -27.6% in experiment [6].

For the molecule `CCN1C(=O)c2ccccc2C1=O`, the growth inhibition in experiment [1] was 11.8%; in experiment [2] it was -9.85%; in experiment [3], -5.25%; in experiment [4], -16.9%; in experiment [5], 5.95%; in experiment [6], 24.1%.

Regarding `Clc1ccc(C2OCCCO2)cc1`, the growth inhibition in experiment [1] was -21.1%; in experiment [2], 7.8%; in experiment [3], -9.7%; in experiment [4], 10.2%; in experiment [5], -8.4%; in experiment [6], -1.65%.

Consider `O=C(O)c1c(Cl)ccc([N+](=O)[O-])c1Cl`, for which the growth inhibition was -4.45% in experiment [1]; -24.2% in experiment [2]; -8.95% in experiment [3]; 8.8% in experiment [4]; -10.6% in experiment [5]; -1.45% in experiment [6].

On to `NC(=O)C(=O)C(c1ccccc1)c1ccccc1`, for which the growth inhibition in experiment [1] was 0.3%; in experiment [2], 4.55%; in experiment [3], -1.1%; in experiment [4] it was -4.05%; in experiment [5], 7.95%; in experiment [6], -8.35%.

For the molecule `O=S(=O)(Cl)c1c(F)c(F)c(F)c(F)c1F`, the growth inhibition in experiment [1] was -31.3%; in experiment [2], -41.1%; in experiment [3], -19.9%; in experiment [4], 24.1%; in experiment [5], -0.25%; in experiment [6], -21.4%.

As for `CCCCNCC1C(O)CCC2CN3CCc4c([nH]c5ccccc45)C3CC21` (centres undefined), the growth inhibition is 15.9% in experiment [1]; 5.85% in experiment [2]; 11.3% in experiment [3]; 9.9% in experiment [4]; 6.05% in experiment [5]; 16.9% in experiment [6].

Take `OCCCCCCOc1ccc(-c2cc(-c3ccccn3)nc(-c3ccccn3)c2)cc1`: the growth inhibition in experiment [1] is 52%; in experiment [2], 67.5%; in experiment [3], 68.9%; in experiment [4], 64.9%; in experiment [5], 70.5% (active); in experiment [6], 65.5%.

Regarding `O=C(O)C(=O)C(c1ccccc1)c1ccccc1`, the growth inhibition in experiment [1] is -0.4%; in experiment [2], 6.9%; in experiment [3], -21.1%; in experiment [4], -29.1%; in experiment [5], -22.9%; in experiment [6], -5.3%.

On to `Cc1ccc2c(c1-c1ccccc1)C(=O)OC2`, for which the growth inhibition in experiment [1] is -5.4%; in experiment [2], -3.05%; in experiment [3], 2.15%; in experiment [4], 5.35%; in experiment [5], 6.25%; in experiment [6] it was -3.3%.

On to `CC(=O)C1CC(CCC2([N+](=O)[O-])CCC(C)(O)C(C(C)=O)C2)([N+](=O)[O-])CCC1(C)O` (centres undefined), for which the growth inhibition in experiment [1] is 3.3%; in experiment [2] it was 5.05%; in experiment [3], 6.7%; in experiment [4], 2.6%; in experiment [5], 12.3%; in experiment [6] it was 20.6%.

In the case of `O=C(NCCc1ccccc1Br)c1ccccc1`, the growth inhibition was 8.25% in experiment [1]; -26.6% in experiment [2]; -5.95% in experiment [3]; 18.8% in experiment [4]; 28.7% in experiment [5]; -6.35% in experiment [6].

`O=C(O)CCCCl`: the growth inhibition in experiment [1] was 12.3%; in experiment [2] it was -7.8%; in experiment [3], 16.2%; in experiment [4], 13.7%; in experiment [5], 12.7%; in experiment [6] it was 26%.

On to `CC(=O)N/N=C/c1cccc([N+](=O)[O-])c1`, for which the growth inhibition in experiment [1] is -6.25%; in experiment [2], 5.15%; in experiment [3], -4.55%; in experiment [4], -35.8%; in experiment [5], -19.9%; in experiment [6] it was -7.9%.

Take `CCCCCCCCCCCCCCCCCCN=C=O`: the growth inhibition in experiment [1] is -23.6%; in experiment [2] it was -45.8%; in experiment [3], -17.8%; in experiment [4], -10.8%; in experiment [5] it was -31.8%; in experiment [6], -39%.

`CCOC(=O)c1cc2nc(NC(=O)c3ccccc3)sc2n1C`: the growth inhibition in experiment [1] is 4.85%; in experiment [2], 8.3%; in experiment [3], 7.3%; in experiment [4] it was 10.3%; in experiment [5] it was 6.4%; in experiment [6] it was 16.8%.

`CCSC(N)=Nc1ccccc1` (tested in a mixture with another compound): the growth inhibition in experiment [1] is 13.2%; in experiment [2] it was 9.5%; in experiment [3] it was 21.8%; in experiment [4], 13.3%; in experiment [5], 12.1%; in experiment [6], 18.1%.

As to `COc1ccc(N2C(=O)CCC2=S)cc1`, the growth inhibition in experiment [1] was -5.35%; in experiment [2] it was 8.55%; in experiment [3] it was 6.8%; in experiment [4] it was -4.5%; in experiment [5], -7.9%; in experiment [6], 15.5%.

As to `Cc1cccc(NC(=O)COc2ccc(Cl)cc2)c1C`, the growth inhibition in experiment [1] was 12.4%; in experiment [2], 8.6%; in experiment [3], 5.1%; in experiment [4], -15.2%; in experiment [5] it was 13.1%; in experiment [6] it was -4.7%.

On to `O=C(O)c1ccc(S(=O)(=O)c2ccccc2[N+](=O)[O-])cc1`, for which the growth inhibition in experiment [1] is -12.9%; in experiment [2], -10.3%; in experiment [3], -35.8%; in experiment [4] it was -19%; in experiment [5], -12.1%; in experiment [6], -38.6%.

Regarding `CC(C)C(N)=O`, the growth inhibition in experiment [1] was 5.1%; in experiment [2], -0.1%; in experiment [3], -7.15%; in experiment [4] it was -3%; in experiment [5], 12.1%; in experiment [6] it was -9.25%.

Regarding `Cc1cc(C(=O)O)c2cc(Br)ccc2n1`, the growth inhibition was 4.2% in experiment [1]; 12.3% in experiment [2]; 15.2% in experiment [3]; 17.3% in experiment [4]; 11.2% in experiment [5]; -4.5% in experiment [6].
